# Reference: the supplement of paper PMC8728848
# The sample as a whole holds a higher share of the strongest signals than the screen did.
# Legend:
# Assay in all cases: glycan array binding signal (z-score within array); higher = stronger binding
# Conditions in all cases: glycan notation: IUPAC condensed, linker removed
# [1] = target: Gal(b1-4)GlcNAc(b1-3)[Fuc(a1-3)GlcNAc(b1-6)]Gal(b1-4)Glc
# Procedure, shortened: (§1)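 Negative Z-scores can be read as non-binding. The Z-score is calculated within each array and then averaged across arrays of one protein sequence at different concentrations or buffers and across linkers. Arrays, 3228 in all, were curated from the Consortium for Functional Glycomics database and kept only where the protein sequence was available.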
# Gal(b1-6)Gal = target: Gal(b1-6)Gal
# Procedure, shortened: as §1
# [2] = target: GalNAc(b1-4)GlcNAc(b1-2)Man(a1-3)[GalNAc(b1-4)GlcNAc(b1-2)Man(a1-6)]Man(b1-4)GlcNAc(b1-4)GlcNAc
# Procedure, shortened: as §1
# GalNAc(b1-6)GalNAc = target: GalNAc(b1-6)GalNAc
# Procedure, shortened: as §1
# [3] = target: Glc(a1-6)Glc(a1-6)Glc(a1-6)Glc
# Procedure, shortened: as §1
# [4] = target: GlcNAc(a1-4)Gal(b1-4)GlcNAc(b1-3)Gal(b1-4)[Fuc(a1-3)]GlcNAc(b1-3)Gal(b1-4)[Fuc(a1-3)]GlcNAc
# Procedure, shortened: as §1
# [5] = target: GlcNAc(b1-2)[GlcNAc(b1-4)]Man(a1-3)[GlcNAc(b1-4)][GlcNAc(b1-2)[GlcNAc(b1-6)]Man(a1-6)]Man(b1-4)GlcNAc(b1-4)GlcNAc
# Procedure, shortened: as §1
# [6] = target: GlcNAc(b1-2)[GlcNAc(b1-6)]Man(a1-6)[GlcNAc(b1-2)Man(a1-3)]Man(b1-4)GlcNAc(b1-4)GlcNAc
# Procedure, shortened: as §1
# [7] = target: GlcNAc(b1-3)Gal(b1-4)GlcNAc
# Procedure, shortened: as §1
# [8] = target: GlcNAc(b1-3)Gal(b1-4)GlcNAc(b1-2)[GlcNAc(b1-3)Gal(b1-4)GlcNAc(b1-6)]Man(a1-6)[GlcNAc(b1-3)Gal(b1-4)GlcNAc(b1-2)Man(a1-3)]Man(b1-4)GlcNAc(b1-4)GlcNAc
# Procedure, shortened: as §1
# [9] = target: GlcNAc(b1-3)Gal(b1-4)GlcNAc(b1-3)Gal(b1-4)GlcNAc(b1-3)Gal(b1-4)GlcNAc(b1-3)Gal(b1-4)GlcNAc(b1-2)Man(a1-3)[GlcNAc(b1-3)Gal(b1-4)GlcNAc(b1-3)Gal(b1-4)GlcNAc(b1-3)Gal(b1-4)GlcNAc(b1-3)Gal(b1-4)GlcNAc(b1-2)Man(a1-6)]Man(b1-4)GlcNAc(b1-4)[Fuc(a1-6)]GlcNAc
# Procedure, shortened: as §1
# [10] = target: GlcNAc(b1-4)[GlcNAc(b1-6)]GalNAc
# Procedure, shortened: as §1
# [11] = target: Man(a1-2)Man(a1-3)[Man(a1-2)Man(a1-6)]Man(a1-6)[Man(a1-2)Man(a1-2)Man(a1-3)]Man(b1-4)GlcNAc(b1-4)GlcNAc
# Procedure, shortened: as §1
# Man(a1-3)[Man(a1-6)]Man = target: Man(a1-3)[Man(a1-6)]Man
# Procedure, shortened: as §1
# [12] = target: Man(a1-3)[Man(a1-6)]Man(a1-6)[Man(a1-2)Man(a1-3)]Man(b1-4)GlcNAc(b1-4)GlcNAc
# Procedure, shortened: as §1
# [13] = target: Neu5Ac(a2-3)Gal(b1-3)GalNAc
# Procedure, shortened: as §1
# [14] = target: Neu5Ac(a2-3)Gal(b1-3)GlcNAc(b1-2)Man
# Procedure, shortened: as §1
# [15] = target: Neu5Ac(a2-3)Gal(b1-4)GlcNAc6S
# Procedure, shortened: as §1
# [16] = target: Neu5Ac(a2-3)Gal(b1-4)[Fuc(a1-3)]GlcNAc(b1-3)GalNAc
# Procedure, shortened: as §1
# [17] = target: Neu5Ac(a2-6)Gal(b1-4)GlcNAc(b1-2)[Neu5Ac(a2-6)Gal(b1-4)GlcNAc(b1-6)]Man(a1-6)[Neu5Ac(a2-6)Gal(b1-4)GlcNAc(b1-2)Man(a1-3)][GlcNAc(b1-4)]Man(b1-4)GlcNAc(b1-4)GlcNAc
# Procedure, shortened: as §1
# [18] = target: Neu5Ac(a2-6)Gal(b1-4)GlcNAc(b1-3)Gal(b1-4)GlcNAc(b1-2)Man(a1-3)[Neu5Ac(a2-6)Gal(b1-4)GlcNAc(b1-3)Gal(b1-4)GlcNAc(b1-2)Man(a1-6)]GalNAc
# Procedure, shortened: as §1
# [19] = target: Neu5Ac(a2-6)Gal(b1-4)GlcNAc(b1-3)Gal(b1-4)GlcNAc(b1-3)Gal(b1-4)GlcNAc(b1-2)Man(a1-3)[Neu5Ac(a2-6)Gal(b1-4)GlcNAc(b1-3)Gal(b1-4)GlcNAc(b1-3)Gal(b1-4)GlcNAc(b1-2)Man(a1-6)]GalNAc
# Procedure, shortened: as §1
# [20] = target: Neu5Ac(a2-6)Gal(b1-4)GlcNAc(b1-6)[Gal(b1-3)GlcNAc(b1-3)]Gal(b1-4)Glc
# Procedure, shortened: as §1
# [21] = target: Neu5Ac(a2-6)Gal(b1-4)GlcNAc(b1-6)[Gal(b1-3)]GalNAc
# Procedure, shortened: as §1
# [22] = target: Neu5Gc(a2-3)Gal(b1-3)[Fuc(a1-4)]GlcNAc
# Procedure, shortened: as §1
binder,measurement,setting,value
SP15308F-bth-333-19-333 (Bacteroides thetaiotaomicron) (protein) SCNNEWESEQYVQMVSFKAPVNAQGVTPIYIRYKPEGKVTYQLPLIVSGSTMNSKDLNVHVGLDLDTLDVLNVEHFGSRKELFFKPLENKYYEFPETVQIPAGECTSLLPIDFALKDLDQVDKWVLPLAIQSNDPSHNYQANPRKFYRRAMLRISPFNDYSGQYSATAYKVYFKGNEKEAIVPEYHTSYVIDDKTIFFYAGLIDIDRLDRKYYKIKFEFTEEKIDLQTRKLKISSDNEDINLVVKGQPSYTVEEEMDATRPYLKHIYVTINNLEYEFTDYTSVPGYPLEYVVKGSLTMERKINTQIPDEDQAIEW,glycan array binding signal (z-score),[1],-0.005
same,glycan array binding signal (z-score),Gal(b1-6)Gal,-0.244
same,glycan array binding signal (z-score),[2],1.38
same,glycan array binding signal (z-score),GalNAc(b1-6)GalNAc,2.02
same,glycan array binding signal (z-score),[3],-0.539
same,glycan array binding signal (z-score),[4],2.63
same,glycan array binding signal (z-score),[5],-1.46
same,glycan array binding signal (z-score),[6],-0.327
same,glycan array binding signal (z-score),[7],-0.835
same,glycan array binding signal (z-score),[8],2.85
same,glycan array binding signal (z-score),[9],2.43
same,glycan array binding signal (z-score),[10],0.249
same,glycan array binding signal (z-score),[11],-0.143
same,glycan array binding signal (z-score),Man(a1-3)[Man(a1-6)]Man,-0.694
same,glycan array binding signal (z-score),[12],-0.363
same,glycan array binding signal (z-score),[13],1.83
same,glycan array binding signal (z-score),[14],1.15
same,glycan array binding signal (z-score),[15],1.4
same,glycan array binding signal (z-score),[16],3.76
same,glycan array binding signal (z-score),[17],0.627
same,glycan array binding signal (z-score),[18],3.27
same,glycan array binding signal (z-score),[19],2.6
same,glycan array binding signal (z-score),[20],-0.927
same,glycan array binding signal (z-score),[21],-0.014
same,glycan array binding signal (z-score),[22],0.217
